# Measured potencies and affinities stand elsewhere. A number with no mark means an inactive call. The source made the active and inactive calls.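 How the source made its calls: active means compounds lowering cell ATP signal whose fitted half-effect concentration is at most twice the top tested dose; inconclusive means flat curves with 30 to 70% signal loss, or poor fits; inactive means the rest.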
# Experiment: HepG2 cell cytotoxicity, dose response, cytotoxicity control, ATP luminescence, dry powder (AID 652118)
# Conditions: HepG2 viability, CellTiter-Glo ATP luminescence, 48 h; series mostly up to 26 µM; activity change, negative = cytotoxicity: at the top concentration
SMILES,"activity change, negative = cytotoxicity [%]",outcome
CCOC(=O)C1(CCOc2ccccc2)CCN(Cc2cccc(Cl)c2)CC1,-12.2,–
C=CCOc1ccc(CN2CCC(CCOc3ccccc3)(C(=O)N3CCCC3)CC2)cc1Cl,-16.6,–
CCOC(=O)C1CCN(C(=O)OC(C)(C)C)CC1,-0.439,–
CC(C)(C)OC(=O)C1(CCOc2ccccc2)CCN(Cc2ccc(O)c(Cl)c2)CC1,-0.39,–
C=CCOc1ccc(CN2CCC(CCOc3ccccc3)(C(=O)NCC)CC2)cc1Cl,-1.24,–
CCNC(=O)C1(CCOc2ccccc2)CCN(Cc2ccc(O)c(Cl)c2)CC1,0.984,–
O=C(Nc1ccccc1)C1(CCOc2ccccc2)CCN(Cc2ccc(O)c(Cl)c2)CC1,2.3,–
CCOC(=O)C1(CCOC)CCCN(Cc2ccc(Cl)cc2)C1 (stereo not drawn),-0.17,–
C=CCOc1ccc(CN2CCC(CCOc3ccccc3)(C(=O)OCC)CC2)cc1Cl,-11.7,–
C=CCOc1ccc(CN2CCC(CCOc3ccccc3)(C(=O)O)CC2)cc1Cl,-13.2,–
C/C1=C\[C@@H](O)C(C)(C)CCCC2(C)OC2C[C@@H]1OC(=O)c1ccc(O)cc1 (stereo partly drawn),-14.3,–
C/C1=C\C[C@H](OC(=O)c2ccc(O)cc2)/C(C)=C/[C@@H](O)C(C)(C)CCC1,-0.876,–
CCOC(=O)C1(CCOc2ccccc2)CCN(Cc2ccc3[nH]c(=O)oc3c2)CC1,1.95,–
O=C(N1CCCC1)C1(CCOc2ccccc2)CCN(Cc2ccc(O)c(Cl)c2)CC1,-17.1,–
CCN(C)C(=O)C1(CCOc2ccccc2)CCN(Cc2ccc(O)c(Cl)c2)CC1,-13.9,–
CCOC(=O)C1(Cc2cccc(OC)c2)CCN(Cc2ccc(O)c(Cl)c2)CC1,-6.29,–
CCOC(=O)C1(CCOc2ccccc2)CCN(Cc2ccc(O)c(Cl)c2)CC1,–,inactive
CCOC(=O)C1(CCOc2ccccc2)CCN(Cc2ccc(OC)c(Cl)c2)CC1,2.07,–
O=C(NC1CCCC1)C1(CCOc2ccccc2)CCN(Cc2ccc(O)c(Cl)c2)CC1,-1.5,–
CCOC(=O)C1(CCOc2ccccc2)CCN(Cc2ccc(O)cc2)CC1,3.84,–
CC(C)OC(=O)C1(CCOc2ccccc2)CCN(Cc2ccc(O)c(Cl)c2)CC1,-7.24,–
CCOC(=O)C1(CCOc2ccccc2)CCN(Cc2ccc(OC)cc2)CC1,-19.6,–
CCOC(=O)c1c(CN2CCN(CCO)CC2)n(-c2ccccc2)c2cc(Br)c(O)cc12,-23.9,–
C=CCOc1ccc(CN2CCC(CCOc3ccccc3)(C(=O)N(C)CC)CC2)cc1Cl,-7.02,–
CCOC(=O)C1(CCOC)CCN(Cc2ccc(O)c(Cl)c2)CC1,-7.37,–
CCOC(=O)C1(CCOc2ccccc2)CCN(C(=O)c2ccc(O)c(Cl)c2)CC1,-11.1,–
CCOC(=O)C1(Cc2ccccc2)CCN(Cc2ccc(O)c(Cl)c2)CC1,-15.9,–
C=CCOc1ccc(CN2CCC(CCOc3ccccc3)(C(=O)NC3CCCC3)CC2)cc1Cl,0.235,–

# Source: PubChem BioAssay AID652118 (Broad Institute, 2013)
